Results as given in PubChem BioAssay (NCI).
This is part of a sample that, as a whole, favours compounds with a hit. Of some 83,000 tested, about 20% had one in any assay.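 Assay: single dose, 48 h. Readout: percent growth (0 = no net growth; negative = cell death). Active: <10.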 Active and inactive are the calls of the source.

What was measured:
Test in all cases: NCI-60 one-dose screen, 48 h (100 = growth as untreated, 0 = no growth, -100 = all killed)
Conditions in all cases: 10 µM unless noted
[1] = system: SR leukemia
[2] = system: RPMI-8226 leukemia
[3] = system: OVCAR-8 ovarian
[4] = system: OVCAR-5 ovarian
[5] = system: OVCAR-4 ovarian
[6] = system: SK-OV-3 ovarian
[7] = system: IGROV1 ovarian
[8] = system: OVCAR-3 ovarian
[9] = system: NCI/ADR-RES ovarian
[10] = system: HS 578T breast

Measured: growth

CCOc1ncc([N+](=O)[O-])c(OCC)n1
inactive: [1] 93.7% | [2] 84.8% | [3] 105% | [4] 101% | [5] 113% | [6] 97% | [7] 107% | [8] 124% | [9] 99.5%

Nc1c(Cl)cc(/C=C2\C=Cc3ccccc32)cc1Cl
inactive: [1] 93.9% | [2] 107% | [3] 104% | [4] 102% | [5] 107% | [6] 102% | [7] 103% | [8] 111% | [9] 101%

N#Cc1ccccc1-c1ccc(CN2C(=O)S/C(=C\c3ccc(Br)cc3)C2=O)cc1
inactive: [1] 89.3% | [2] 103% | [3] 101% | [4] 101% | [5] 90.2% | [6] 94.3% | [7] 98.3% | [8] 112% | [10] 92.3% | [9] 94.1%

CN(C)Cc1cc(C(C)(C)C)cc(Br)c1O
inactive: [1] 107% | [2] 96.9% | [3] 106% | [4] 107% | [5] 102% | [6] 97.4% | [7] 108% | [8] 114% | [10] 30.7% | [9] 106%

O=C1CCCC1[n+]1ccccc1 (stereo not drawn)
inactive: [1] 127% | [2] 103% | [3] 85.8% | [4] 70.5% | [5] 98% | [6] 80.1% | [7] 101% | [8] 97.8% | [9] 103%

Clc1ccc(Nc2nnc(CNc3ccccc3)c3ccccc23)cc1
active: [1] -9.19% | [2] 3.35% | [8] -1.64%
inactive: [3] 18.3% | [4] 41.4% | [5] 19.3% | [6] 22% | [7] 19.1% | [9] 18.8%

CCOc1ccc(NC(=O)Nc2ccc(OCC)cc2)cc1
inactive: [1] 99.4% | [2] 109% | [3] 103% | [4] 111% | [5] 112% | [6] 103% | [7] 110% | [8] 105% | [9] 106%

Cc1ccc(S(=O)(=O)OC[C@]23CCC(C)(C)C[C@H]2C2=CC[C@@H]4[C@@]5(C)CCCNC(C)(C)[C@@H]5CC[C@@]4(C)[C@]2(C)CC3)cc1
inactive: [2] 26.8% | [4] 84.7% | [5] 23.3% | [6] 103% | [7] 16.9% | [8] 76.5% | [10] 85.3% | [9] 52.3%
active: [1] -27.3% | [3] -13.7%

O=C1O[C@@H](c2ccccc2Cl)[C@@H]2c3cc4c(cc3CCN12)OCO4
inactive: [1] 100% | [2] 94.4% | [3] 98.7% | [4] 113% | [5] 104% | [6] 119% | [7] 94% | [8] 100% | [9] 104%

NS(=O)(=O)c1ccc(C(=O)N=Nc2c(O)[nH]c3ccc(Cl)cc23)cc1
inactive: [1] 95.3% | [2] 98.5% | [3] 95% | [4] 110% | [5] 99.7% | [6] 108% | [7] 98.1% | [10] 99.5% | [9] 102%

CC1(C)CC[C@]2(CO)CC[C@]3(C)[C@](O)([C@H](O)C[C@@H]4[C@@]5(C)CCCNC(C)(C)[C@@H]5CC[C@]43C)[C@@H]2C1
active: [1] 3.98%
inactive: [2] 74.4% | [3] 101% | [4] 106% | [5] 96.2% | [6] 98.2% | [7] 102% | [10] 98.9% | [9] 100%

Clc1ccc2nn3c4ccccc4c(OCCN4CCOCC4)nc3c2c1
inactive: [1] 88.1% | [2] 91.8% | [3] 85% | [4] 93.2% | [5] 90% | [6] 94.1% | [7] 71% | [10] 97.5% | [9] 80.4%

O=CN1N=C(c2cccc(Nc3ccnc4cc(Cl)ccc34)c2)CC1c1ccc(Cl)cc1 (stereo not drawn)
active: [1] 8.98% | [10] 1.82% | [9] 5.69%
inactive: [2] 32.9% | [3] 43.7% | [4] 58.7% | [5] 57.5% | [6] 24.1% | [7] 38.7%

C=C1C(=O)O[C@H]2[C@H]1CC/C(COC(=O)NCc1ccc(Cn3c(=O)sn(-c4ccccc4)c3=O)cc1)=C\CC[C@@]1(C)O[C@@H]21
active: [1] -4.67% | [2] 1.88% | [7] -40.1%
inactive: [3] 42% | [4] 68.3% | [5] 34.8% | [6] 134% | [10] 87.5% | [9] 106%

COc1ccc(-c2cc(-c3cc(OC)ccc3OC)nc(SCC(C)=O)c2C#N)cc1
inactive: [1] 32.1% | [2] 33.2% | [3] 80.8% | [4] 84.1% | [5] 69.6% | [6] 59.9% | [7] 83.9% | [10] 76.1% | [9] 52.1%

CCN1C(=O)N(c2ccccc2)C2NC(=S)N(/N=C/C=C/c3ccccc3OC)C21 (stereo not drawn)
active: [3] 9.48% | [7] 3.96% | [9] 6.95%
inactive: [1] 17.4% | [2] 14.7% | [4] 27.8% | [5] 45.5% | [6] 31.6% | [10] 20.2%

O=C(OCc1ccc2c(Cl)cc(Cl)c(O)c2n1)N1CCN(C(=O)c2cc3ccccc3[nH]2)CC1
active: [9] 7.03%
inactive: [1] 25.3% | [2] 40.6% | [3] 23.8% | [4] 41.3% | [5] 19.6% | [6] 31.2% | [7] 18.5% | [10] 43.5%

COC(=O)c1ccc2cc(OC)c(OC)cc2c1
inactive: [1] 91.5% | [2] 101% | [3] 104% | [4] 101% | [5] 113% | [6] 118% | [7] 118% | [10] 105% | [9] 107%

Nc1nc(N(Cc2ccccc2)c2ccccc2)c2cn[nH]c2n1
active: [1] 4.11%
inactive: [2] 58.5% | [3] 80.3% | [4] 100% | [5] 78.6% | [6] 95.6% | [7] 80.7% | [10] 58.2% | [9] 59.9%

COc1ccc2c(O)c(/C=C3\N=Nc4ncccc43)oc2c1C[C@@H]1CCNC[C@H]1F
inactive: [4] 17% | [6] 15%
active: [1] -22.1% | [2] -4.16% | [3] -20.5% | [5] -37.8% | [7] -2.07% | [8] -17.9% | [9] 1.39%

COCCOC(C)C(/C=N/NC(N)=S)=N/NC(N)=S (stereo not drawn)
inactive: [1] 53.2% | [2] 36.2% | [3] 57.1% | [4] 97.7% | [6] 93.3% | [7] 21.2% | [10] 83.3% | [9] 52.7%
active: [5] 9.81%

COc1ccc(-c2nc3ccc(C)cc3c3c2c(=O)n(C)c(=O)n3C)cc1OC
inactive: [1] 99.4% | [2] 101% | [3] 107% | [4] 97% | [5] 122% | [6] 109% | [7] 108% | [9] 92.5%

O=c1oc2c(cc1-c1ccccc1)c[n+]([O-])c1ccccc21
inactive: [1] 103% | [2] 98.2% | [3] 94.9% | [4] 102% | [5] 98.6% | [6] 104% | [7] 102% | [8] 112% | [9] 109%

Fc1cccc(CNc2c3ccccc3nc3ccccc23)c1
inactive: [1] 19.1% | [2] 10.1% | [3] 36% | [4] 43.8% | [5] 30.5% | [6] 51.1% | [7] 25.6% | [10] 63.9% | [9] 30.1%

Cc1[nH]c(C(=O)Nc2ccccc2OC2CCN(CCN3CCOCC3)CC2)c(Cl)c1Cl
inactive: [1] 10.3% | [2] 67.4% | [3] 101% | [4] 96.4% | [5] 97.7% | [6] 111% | [7] 101% | [10] 93.8% | [9] 97.6%

COc1ccc(/C=C/C(c2cc(OC)c(OC)c(OC)c2)n2cncn2)cc1O (stereo not drawn)
active: [1] 5.67%
inactive: [2] 19.9% | [3] 16% | [4] 86.5% | [5] 83.5% | [6] 12.7% | [7] 50.5% | [8] 15.7% | [9] 10.8%

C=C(C)[C@@H]1CC[C@]2(C(=O)Nc3ccccn3)CC[C@]3(C)[C@H](CC[C@@H]4[C@@]5(C)CCCNC(C)(C)[C@@H]5CC[C@]43C)[C@@H]12
active: [1] -29.5% | [2] -46% | [5] 8.81%
inactive: [3] 12.4% | [4] 70.7% | [6] 32.2% | [7] 35.4% | [8] 20.9% | [9] 61%

Oc1c(I)cc(I)cc1CN(Cc1ccccn1)Cc1ccccn1
inactive: [2] 16.1% | [3] 10.1% | [4] 55.1% | [5] 26.4% | [6] 25.8% | [7] 15.3% | [10] 38.9%
active: [1] 9.92% | [9] 0.252%

Nc1c(Br)cc2c(c1Br)Cc1cc([N+](=O)[O-])ccc1-2
inactive: [1] 64.3% | [2] 91.3% | [3] 95.4% | [4] 112% | [5] 85.4% | [6] 92.2% | [7] 135% | [10] 104% | [9] 104%
